Results on six molecules are retold here after PubChem BioAssay (Tox21).

For test [1], the target named is Aryl hydrocarbon receptor (Homo sapiens) (UniProt P35869). Kind of test: qHTS assay to identify small molecule that activate the aryl hydrocarbon receptor (AhR) signaling pathway (AID 743085).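 Note: HG2L7.5c1 human HepG2 liver cells with stably integrated DRE-driven firefly reporter; series mostly up to about 70 µM; nearly all actives have a fitted effect of over 15% in size.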 An outline of the steps: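 A multiplexed format paired cell viability (CellTiter-Fluor fluorescence) with AhR-dependent luciferase output (ONE-Glo luminescence) in the same wells of HepG2 DRE-luc cells after 24 h compound exposure at 37C.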
Sequence of Aryl hydrocarbon receptor (Homo sapiens) (P35869 whole entry, looked up): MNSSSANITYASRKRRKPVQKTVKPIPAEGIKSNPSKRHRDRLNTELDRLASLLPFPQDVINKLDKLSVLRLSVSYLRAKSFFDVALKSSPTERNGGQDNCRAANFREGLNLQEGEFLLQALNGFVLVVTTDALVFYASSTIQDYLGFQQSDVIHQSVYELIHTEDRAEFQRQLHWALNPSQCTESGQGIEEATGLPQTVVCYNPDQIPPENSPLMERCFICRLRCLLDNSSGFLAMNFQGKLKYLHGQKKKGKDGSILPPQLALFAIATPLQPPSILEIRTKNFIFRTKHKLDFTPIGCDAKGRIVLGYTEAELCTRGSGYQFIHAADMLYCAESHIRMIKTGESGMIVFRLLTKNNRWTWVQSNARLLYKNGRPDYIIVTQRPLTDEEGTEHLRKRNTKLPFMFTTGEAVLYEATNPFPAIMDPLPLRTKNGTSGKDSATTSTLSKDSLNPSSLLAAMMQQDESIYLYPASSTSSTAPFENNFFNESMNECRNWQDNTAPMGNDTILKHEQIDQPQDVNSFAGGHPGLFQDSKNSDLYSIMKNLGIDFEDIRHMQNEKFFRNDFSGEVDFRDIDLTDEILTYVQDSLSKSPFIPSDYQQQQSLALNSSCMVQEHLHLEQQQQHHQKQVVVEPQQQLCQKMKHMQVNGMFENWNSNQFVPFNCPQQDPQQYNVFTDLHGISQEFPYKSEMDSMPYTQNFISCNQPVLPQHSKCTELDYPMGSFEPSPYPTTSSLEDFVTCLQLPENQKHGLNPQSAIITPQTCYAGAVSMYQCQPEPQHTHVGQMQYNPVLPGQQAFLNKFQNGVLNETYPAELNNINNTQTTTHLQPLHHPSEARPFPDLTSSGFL
A general note: Quantitative high-throughput screening tests each substance at several concentrations.

A short description of test [2]: qHTS assay to identify small molecule that activate the aryl hydrocarbon receptor (AhR) signaling pathway - cell viability counter screen (AID 743086).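 Note: HepG2 liver cells carrying the AhR DRE luciferase reporter; series mostly up to about 70 µM; nearly all actives have a fitted effect of over 45% in size.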 An outline of the steps:
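HepG2-AhR-luc (HG2L7.5c1) cells, 4000/well, were preincubated 5 h at 37C, exposed to compound in qHTS format for 24 hr at 37C, then given CellTiter-Fluor for 30 min; viability was read as fluorescence in the reporter wells.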

Test [3] concerns the target Peroxisome proliferator-activated receptor gamma (Homo sapiens) (UniProt P37231). In words: qHTS assay to identify small molecule agonists of the peroxisome proliferator-activated receptor gamma (PPARg) signaling pathway (AID 743094; active = well fitted activation curve with a large enough effect in the signal ratio in the repeat runs, not every such curve was filed as active; the % refers to the signal ratio). The gist of the method: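 Stably transfected HEK293H cells (GeneBLAzer PPARg UAS-bla) were incubated with test substances for 17 h at 37C after a 5 h pre-incubation; beta-lactamase activity was then detected by FRET substrate fluorescence.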

The nature of test [4]: qHTS assay to identify small molecule antagonists of the peroxisome proliferator-activated receptor gamma (PPARg) signaling pathway - cell viability counter screen (AID 743194). Note: nearly all actives have a fitted effect of over 55% in size. An outline of the steps:
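PPARg-UAS-bla HEK293H cells were plated, rested 5 h at 37 C, then treated with compounds plus rosiglitazone (50 nM final) for 17 h at 37 C; viability was then read by CellTiter-Glo luminescence after 30 min at room temperature.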

Test [5] is described as follows: qHTS assay for small molecule agonists of the antioxidant response element (ARE) signaling pathway - cell viability counter screen (AID 743203; calls by dose curve; note: nearly all actives have a fitted effect of over 55% in size). The gist of the method: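 Cells (ARE-bla HepG2, 2,000/well) receive DMSO-dissolved compounds after a 5 hrs rest. Plates incubate 16 hrs at 37C/5% CO2. CellTiter-Glo luminescence is then recorded after 30 min at room temperature.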

Test [6] in a line: qHTS assay for small molecule activators of the heat shock response signaling pathway (AID 743210; active = well fitted activation curve with a large enough effect in the signal ratio in the repeat runs, with a control signal flat, not every such curve was filed as active; the % refers to the signal ratio; note: series mostly up to about 63 µM). The gist of the method: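 Reporter gene assay: HeLa cells stably bearing an HSE-bla construct, compound treatment 5 h at 37 C, LiveBLAzer substrate 2.5 h at RT, fluorescence intensity.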
Test [7] is described as follows: qHTS assay to identify small molecule agonists of the peroxisome proliferator-activated receptor delta (PPARd) signaling pathway - cell viability counter screen (AID 743211). Note: nearly all actives have a fitted effect of over 55% in size. An outline of the steps: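 Tox21 library compounds, delivered in DMSO, were incubated 17 h with PPARd-bla HEK293H cells; cytotoxicity was taken from CellTiter-Glo luminescence read 30 min after reagent addition.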

Test [8] deals with Peroxisome proliferator-activated receptor delta (Homo sapiens) (UniProt Q03181). In words: qHTS assay to identify small molecule agonists of the peroxisome proliferator-activated receptor delta (PPARd) signaling pathway (AID 743212; calls by dose curve). An outline of the steps:
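A PPARd-bla HEK293H line with beta-lactamase under an Upstream Activator Sequence is treated with compounds at 37 C. Substrate loading for 2 h at room temperature precedes the fluorescence measurement.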

Test [9] is described as follows: qHTS assay to identify small molecule antagonists of the peroxisome proliferator-activated receptor delta (PPARd) signaling pathway - cell viability counter screen (AID 743213). Note: nearly all actives have a fitted effect of over 50% in size. Note: potency is the fitted concentration of half-maximal effect. An outline of the steps:
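HEK293H PPARd UAS-bla cells, 5 h pre-incubation, compound + L165041 300 nM final, 17 h 37 C; B/G FRET substrate 2 h RT; then CellTiter-Glo 30 min RT, luminescence.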

The target in test [10] is Peroxisome proliferator-activated receptor delta (Homo sapiens) (UniProt Q03181). Kind of test: qHTS assay to identify small molecule antagonists of the peroxisome proliferator-activated receptor delta (PPARd) signaling pathway (AID 743215; active = well fitted inhibition curve with a large enough effect in the signal ratio in the repeat runs, not every such curve was filed as active; the % refers to the signal ratio;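 note: cells stimulated with agonist L165041 at 300 nM final during compound exposure; series mostly up to about 62 µM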). The gist of the method:
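Antagonist-mode beta-lactamase reporter screen: HEK293H cells with UAS-bla under PPARd control, stimulated by 300 nM L165041 (final) alongside test compound for 17 h at 37 C, then FRET fluorescence after 2 h substrate incubation.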

For test [11], the target named is Bile acid receptor (Homo sapiens) (UniProt Q96RI1). In words: qHTS assay to identify small molecule antagonists of the farnesoid-X-receptor (FXR) signaling pathway (AID 743217; active = well fitted inhibition curve with a large enough effect in the signal ratio in the repeat runs, not every such curve was filed as active; the % refers to the signal ratio). The gist of the method:
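Beta-lactamase reporter under UAS control in HEK 293T cells; compound exposure 16 h at 37 °C in the presence of chenodeoxycholic acid (50 uM final); signal from B/G FRET substrate after 2 h at room temperature.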

For test [12] the target is unchanged. In words: qHTS assay to identify small molecule agonists of the farnesoid-X-receptor (FXR) signaling pathway (AID 743220; active = well fitted activation curve with a large enough effect in the signal ratio in the repeat runs, not every such curve was filed as active; the % refers to the signal ratio). The gist of the method: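 Beta-lactamase reporter under UAS control in GeneBLAzer FXR HEK 293T cells (5000/well) measured with LiveBLAzer FRET substrate after 2 h at room temperature. Compound exposure lasted 16 h at 37C.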
A short description of test [13]: qHTS assay to identify small molecule antagonists of the farnesoid-X-receptor (FXR) signaling pathway - cell viability counter screen (AID 743221; active = well fitted cell-killing curve with a large enough effect in the repeat runs, not every such curve was filed as active; note: nearly all actives have a fitted effect of over 50% in size). An outline of the steps:
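Cytotoxicity is taken from ATP luminescence (CellTiter-Glo, 30 min, room temperature) in FXR-bla HEK 293T cells previously incubated 16 h at 37 C with compound and chenodeoxycholic acid at 50 uM final.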

In test [14] the target is Vitamin D3 receptor (Homo sapiens) (UniProt P11473). Kind of test: qHTS assay to identify small molecule antagonists of the vitamin D receptor (VDR) signaling pathway (AID 743223; active = well fitted inhibition curve with a large enough effect in the signal ratio in the repeat runs, not every such curve was filed as active; the % refers to the signal ratio). An outline of the steps:
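Quantitative HTS in VDR-bla reporter cells stimulated with 1alpha,25-dihydroxyvitamin D3, 3 nM final. Compound exposure 16 h, 37C, 5% CO2. Read-out: beta-lactamase FRET substrate fluorescence, 2 h RT.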

Test [15] in a line: qHTS assay to identify small molecule agonists of the vitamin D receptor (VDR) signaling pathway - cell viability counter screen (AID 743224). Note: series mostly up to about 63 µM; nearly all actives have a fitted effect of over 50% in size. The gist of the method: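 VDR-bla cell line, quantitative HTS format; 16 h compound incubation (37C, 5% CO2); ATP-based CellTiter-Glo luminescence measured in the reporter assay wells.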
Test [16] in a line: qHTS assay for small molecule activators of the heat shock response signaling pathway - cell viability counter screen (AID 743209). Note: nearly all actives have a fitted effect of over 50% in size. The gist of the method: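 Quantitative HTS format, Tox21 10K library. HeLa cells carrying an HSE-driven beta-lactamase reporter were treated 5 h at 37 C, then assessed for viability by CellTiter-Glo luminescence.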
Test [17] can be described thus: qHTS assay to identify small molecule agonists of the farnesoid-X-receptor (FXR) signaling pathway - cell viability counter screen (AID 743218). Note: nearly all actives have a fitted effect of over 45% in size. Note: potency is the fitted concentration of half-maximal effect. An outline of the steps:
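In GeneBLAzer FXR-UAS-bla HEK 293T cells, compounds act for 16 h at 37 C. Cell viability is then scored in the reporter wells by CellTiter-Glo, 30 min at RT, luminescence.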

Test [18] concerns the target Vitamin D3 receptor (Homo sapiens) (UniProt P11473). In words: qHTS assay to identify small molecule agonists of the vitamin D receptor (VDR) signaling pathway (AID 743222; calls by dose curve). The gist of the method:
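Agonist activity measured in VDR-bla reporter cells. Exposure 16 h, 37C, 5% CO2; detection by B/G FRET substrate, 2 h RT.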

A short description of test [19]: qHTS assay for small molecule agonists of the antioxidant response element (ARE) signaling pathway (AID 743202; active = well fitted activation curve with a large enough effect in the signal ratio in the repeat runs, not every such curve was filed as active; the % refers to the signal ratio). The gist of the method: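 Compounds delivered in DMSO to ARE-bla HepG2 cells (2,000 cells/well, pre-incubated 5 h) and left 16 h at 37 C. LiveBLAzer B/G FRET substrate then added for 2 h at RT before fluorescence reading.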
The target in test [20] is Peroxisome proliferator-activated receptor gamma (Homo sapiens) (UniProt P37231). In words: qHTS assay to identify small molecule antagonists of the peroxisome proliferator-activated receptor gamma (PPARg) signaling pathway (AID 743191; calls by dose curve; note: series mostly up to about 63 µM; nearly all actives have a fitted effect of over 30% in size). The gist of the method:
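GeneBLAzer PPARg UAS-bla HEK293H cells carrying a UAS-driven beta-lactamase reporter were plated at 3000 cells/well, preincubated 5 h at 37C, then given compound for 17 h at 37C; LiveBLAzer B/G FRET substrate was read after 1 h at room temperature.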

Records with an inconclusive call do not appear. The source made the active and inactive calls. Unless noted, calls come from the whole dose curve; as a rule, active = well fitted curve in the direction sought with a large enough effect in the repeat runs; inconclusive = weak or mixed curves; inactive = no such curve, though single readings can be large; an effect the other way counts as inactive or inconclusive.

Sequence of Peroxisome proliferator-activated receptor gamma (Homo sapiens) (P37231 whole entry, looked up): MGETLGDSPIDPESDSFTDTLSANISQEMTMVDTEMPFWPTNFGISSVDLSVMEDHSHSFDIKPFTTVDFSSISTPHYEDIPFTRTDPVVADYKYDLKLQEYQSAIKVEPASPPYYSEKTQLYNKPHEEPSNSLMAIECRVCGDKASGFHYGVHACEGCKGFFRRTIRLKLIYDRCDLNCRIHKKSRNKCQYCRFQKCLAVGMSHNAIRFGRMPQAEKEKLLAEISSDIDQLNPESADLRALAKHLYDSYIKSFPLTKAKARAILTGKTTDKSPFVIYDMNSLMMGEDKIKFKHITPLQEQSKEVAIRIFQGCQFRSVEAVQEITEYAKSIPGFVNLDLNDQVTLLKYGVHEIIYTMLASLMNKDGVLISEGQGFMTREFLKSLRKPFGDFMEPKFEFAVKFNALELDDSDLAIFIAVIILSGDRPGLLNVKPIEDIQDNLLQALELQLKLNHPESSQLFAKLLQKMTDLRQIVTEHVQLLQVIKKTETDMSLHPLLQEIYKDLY
Sequence of Bile acid receptor (Homo sapiens) (Q96RI1 whole entry, looked up): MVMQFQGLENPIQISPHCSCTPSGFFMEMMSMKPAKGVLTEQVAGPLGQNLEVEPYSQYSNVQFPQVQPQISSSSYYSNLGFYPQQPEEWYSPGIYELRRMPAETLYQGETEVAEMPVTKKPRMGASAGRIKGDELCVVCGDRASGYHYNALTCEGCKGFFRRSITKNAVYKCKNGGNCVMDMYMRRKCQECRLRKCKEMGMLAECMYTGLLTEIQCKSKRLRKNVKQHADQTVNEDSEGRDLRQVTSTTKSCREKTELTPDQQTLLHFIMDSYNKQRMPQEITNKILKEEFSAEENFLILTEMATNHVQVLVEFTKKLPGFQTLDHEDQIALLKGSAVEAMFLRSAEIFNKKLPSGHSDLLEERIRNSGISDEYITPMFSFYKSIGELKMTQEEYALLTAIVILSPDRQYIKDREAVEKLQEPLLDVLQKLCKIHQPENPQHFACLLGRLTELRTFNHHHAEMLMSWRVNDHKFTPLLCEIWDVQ
Sequence of Peroxisome proliferator-activated receptor delta (Homo sapiens) (Q03181 whole entry, looked up): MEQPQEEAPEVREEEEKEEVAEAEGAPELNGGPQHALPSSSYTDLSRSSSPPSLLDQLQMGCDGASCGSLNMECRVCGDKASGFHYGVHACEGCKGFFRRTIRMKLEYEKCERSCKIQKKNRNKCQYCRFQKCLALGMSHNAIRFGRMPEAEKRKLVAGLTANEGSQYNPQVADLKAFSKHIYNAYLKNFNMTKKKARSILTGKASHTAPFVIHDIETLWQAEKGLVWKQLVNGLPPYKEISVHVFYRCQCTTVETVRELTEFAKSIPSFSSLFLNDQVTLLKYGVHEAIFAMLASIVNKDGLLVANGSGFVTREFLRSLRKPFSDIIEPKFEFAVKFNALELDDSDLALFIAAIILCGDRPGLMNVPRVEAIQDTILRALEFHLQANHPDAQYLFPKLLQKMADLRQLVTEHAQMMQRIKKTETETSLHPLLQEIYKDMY
Sequence of Vitamin D3 receptor (Homo sapiens) (P11473 whole entry, looked up): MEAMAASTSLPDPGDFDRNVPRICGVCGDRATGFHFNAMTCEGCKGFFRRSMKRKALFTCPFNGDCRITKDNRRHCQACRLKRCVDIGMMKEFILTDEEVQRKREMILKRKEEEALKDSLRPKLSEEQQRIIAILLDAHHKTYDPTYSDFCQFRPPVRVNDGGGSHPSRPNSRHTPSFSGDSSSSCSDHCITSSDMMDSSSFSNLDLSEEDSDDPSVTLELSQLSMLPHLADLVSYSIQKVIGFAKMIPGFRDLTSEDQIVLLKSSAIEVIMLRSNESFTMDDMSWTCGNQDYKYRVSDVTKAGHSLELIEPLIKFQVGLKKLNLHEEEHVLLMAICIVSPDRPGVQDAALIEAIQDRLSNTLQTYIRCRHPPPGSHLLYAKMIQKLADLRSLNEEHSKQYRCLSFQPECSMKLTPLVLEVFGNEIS

For the molecule `C=C(C)C(=O)OCCOCCOC(=O)C(=C)C`, the Potency entry in [1], in test [2], in [3], in test [4], in [5] and in [6] was “inactive” each time. Besides, the Potency entry in [7], in test [8], in test [9], in test [10], in [11] and in test [12] was “inactive” throughout. Moreover, the Potency result in test [13], in test [14] and in [15] was “inactive” throughout.

With `CN(C)CCC=C1c2ccccc2C=Cc2ccccc21`, the Potency entry in test [1], in [2], in test [3], in [4], in [5] and in test [16] was “inactive” in each case. The Potency result in test [10], in test [18], in test [14] and in test [15] was “inactive” in each case. Also, the Potency in [9] is 23.7 µM (active); in test [17] it was 11.9 µM (active).

With `Nc1ncnc2c1ncn2[C@H]1CC[C@@H](CO)O1`, the Potency result in [1], in [2], in [3], in test [4], in [19] and in test [5] was “inactive” throughout. Further, the Potency entry in test [6], in [7], in test [8], in [10], in [11] and in test [17] was “inactive” each time. In addition, the Potency result in [12], in [13], in test [18], in test [14] and in test [15] was “inactive” in each case.

Take `CC1=C(CC=O)C(C)(C)CCC1`: the Potency entry in test [1], in test [2], in test [3], in [4], in [19] and in [5] was “inactive” in each case. Moreover, the Potency entry in [16], in [7], in test [9], in test [17], in test [13] and in test [18] was “inactive” each time. The Potency entry in test [15] was “inactive”.

For the molecule `C=C1c2cccc(O)c2C(O)=C2C(=O)[C@]3(O)C(O)=C(C(N)=O)C(=O)[C@@H](N(C)C)[C@@H]3[C@@H](O)[C@H]12`, the Potency entry in test [1], in test [2], in test [3], in test [4], in test [19] and in test [5] was “inactive” in each case. The Potency result in [16], in test [7], in test [8], in test [9], in test [10] and in test [11] was “inactive” throughout. For the same molecule, the Potency result in test [12], in [13], in [18] and in test [15] was “inactive” each time.

Consider `CCCCCCC(C)(C)C(=O)O`, for which the Potency result in test [1], in test [2], in [3], in test [20], in [5] and in test [16] was “inactive” throughout. The Potency result in test [7], in test [8], in [9], in test [10], in test [11] and in test [17] was “inactive” throughout. The Potency entry in [12], in test [13], in [18] and in test [15] was “inactive” in each case.
